Sampled rows, rich in hits. Any-hit rate of the full collection: about 21%.
Cycloheximide cs: affects cycloheximide protein synthesis inhibition readout, counter-screen. hit rate 12% among 300,000. cell reporter, cycloheximide protein synthesis inhibition counterscreen. max response, %; in the data active means max response mostly above about 13%, no sharp cut-off; inactive means mostly below about 14%; further: read at 38.3 µM for the half of the compounds with a filed dose
Pf growth 96h: inhibits malaria parasite growth, 96 h; hit rate 6.9% among 320,000; Potency, µM (top dose mostly 28.7 µM), actives largely listed as inhibitors; P. falciparum luciferase reporter growth, 96 h; AID 504834
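Infected RBCs, 2% Hct / 0.05% parasitemia final; luciferase-reporter P. falciparum; cpd 96 h, 37 C, 5% CO2; luciferase detection reagent; luminescence.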
Pf growth 48h: inhibits P. falciparum growth in the first generation, 48 h | AID 504832 | hit rate 5.9% among 310,000 | Potency, µM (highest dose often 28.7 µM), actives largely listed as inhibitors | P. falciparum luciferase growth in erythrocytes, 48 h
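First compound was added to culture medium, then infected red cells at 0.1% parasitemia and 2% hematocrit (final). After incubation at 37 C under 5% CO2, luciferase detection reagent was dispensed and light output recorded.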
Shiga toxin inh: blocks Shiga toxin action in Vero cells; Vero cells, Shiga toxin protein synthesis inhibition reporter; inhibition, % at 38.7 µM; hit rate 9.2% among 290,000; in the data active means inhibition mostly above about 28%, no sharp cut-off; inactive means mostly below about 43%
Of the large screens only hits and unclear results are named; the others gave an inactive call; ! = not active in a repeat. Unless noted, the call rests on the fitted dose curve; in most records, active means well fitted inhibition curve with a large enough effect; inconclusive means small, poorly fitted or top-dose-only effect, or another doubt; inactive means no such curve, though single readings can be large or run the other way.

C#C[C@]1(OC(C)=O)CC[C@H]2[C@@H]3CCC4=C/C(=N/O)CC[C@@H]4[C@H]3CC[C@@]21CC	Pf growth 96h 0.953µM (no result: Cycloheximide cs, Shiga toxin inh)
CCN(C(=O)CSc1nc(N)cc(N)n1)C1CCS(=O)(=O)C1 (stereo unspecified)	none
O=C(c1ccc(C(F)(F)F)cc1)N1CCN(c2ccc(N3CCOCC3)nn2)CC1	Pf growth 96h inconclusive (no result: Cycloheximide cs, Shiga toxin inh)
Clc1ccc(/C=N/Nc2nnc(Cl)c3ccccc23)cc1	Cycloheximide cs 18.1, Shiga toxin inh 55.0
Cc1cc(C)cc(N(CC(=O)NCc2ccc(F)cc2)C(=O)c2snc(C(N)=O)c2N)c1	Pf growth 96h inconclusive, Pf growth 48h inconclusive
CCCCN(C(=O)CN1C(=O)C2CCCCC2C1=O)c1c(N)n(CCC)c(=O)[nH]c1=O (stereo unspecified)	none (no result: Cycloheximide cs, Shiga toxin inh)
COc1ccc(N(C(=O)CCC(=O)Nc2cc(C)on2)C(C(=O)NC2CCCC2)c2ccco2)cc1 (stereo unspecified)	Pf growth 96h inconclusive
CCCC(=O)Nc1ccc(-c2nc3cc(C)c(C)cc3o2)cc1	Cycloheximide cs 35.5, Pf growth 96h inconclusive, Shiga toxin inh 119.1
O=C(N/C(=C/c1ccccc1)C(=O)N1CCCCC1)c1ccccc1	Cycloheximide cs 96, Shiga toxin inh 51
COc1ccc(/C=C/C2=Nc3ccccc3NC(C)(C)C2)cc1OC	Cycloheximide cs 42.2, Pf growth 96h inconclusive, Pf growth 48h inconclusive, Shiga toxin inh 59.4
CCCC[C@@H]1CCCO[C@@](C(=O)NCc2ccccc2)(C(F)(F)F)C1	none (no result: Pf growth 96h, Pf growth 48h)
C/C(=N\NC(=O)c1nn(C)cc1Br)c1ccc(NC(=O)c2ccncc2)cc1	Cycloheximide cs 59, Pf growth 96h 4.1µM, Shiga toxin inh 105
C=CCN(CC=C)C(=S)Nc1ccc(OC)c(OC)c1	Pf growth 96h inconclusive
Cn1c2ccccc2c(=O)c2c(=O)n(Cc3ccccc3)c(-c3ccc(F)cc3)nc21	Pf growth 96h 5.22µM, Pf growth 48h inconclusive
CC1C(=O)C(=O)C=CN1C (stereo unspecified)	Pf growth 48h inconclusive (no result: Cycloheximide cs, Shiga toxin inh)
Cc1cc(C)c(NC(=O)Cn2cc3c(n2)CCCC3)c(C)c1	none
Cc1ccc(C(C)(C)NC(=O)C2CCC(=O)N(Cc3ccccc3F)C2)cc1 (stereo unspecified)	Cycloheximide cs 16.1
COc1ccc(C(CNC(=O)COc2ccc(Cl)cc2C)N2CCCCC2)cc1 (stereo unspecified)	Pf growth 48h 11.7µM
Cc1c(C(=O)Nc2cccnc2)oc2ccc(Br)cc12	Cycloheximide cs 33.6, Shiga toxin inh 75.0
Cc1cccc(NC(=O)Nc2ccc3c(c2)N(C)C(=O)CS3)n1	Pf growth 96h 10.4µM (no result: Pf growth 48h)
Cc1cc(N2CCC(N(C)C3CCCC3)CC2)nc2cc(O)ccc12	Pf growth 48h 1.9µM
CCO[C@@H]1OC(C(=O)N2CCN(C)CC2)=C[C@H](c2ccc(C(F)(F)F)cc2)[C@H]1CCCO	Pf growth 96h inconclusive
CCOC(=O)c1c(C)[n+](-c2ccc(C)cc2)c(CC)c2cc(OC)c(OC)cc12	Pf growth 96h 0.738µM, Pf growth 48h 0.828µM
Cc1cc(C)cc(N(CC(=O)NCc2ccco2)C(=O)c2snc(C(N)=O)c2N)c1	Cycloheximide cs 32.7, Pf growth 96h 4.65µM, Shiga toxin inh 35.8
O=C(CCn1cnc2ccccc2c1=O)Nc1ccc2c(c1)OCCO2	Cycloheximide cs 14.4, Shiga toxin inh 73.4
CCOC(=O)Nc1csnn1	none
O=C1C2C3C=CC(CC3)C2C(=O)N1/N=C/c1ccco1 (stereo unspecified)	Cycloheximide cs 16.5
CCOC(=O)[C@H]1[C@H]2COc3ccccc3[C@@H]2N2C(=O)[C@@H](CO)NC(=O)[C@@]12C	none (no result: Cycloheximide cs, Shiga toxin inh)
Clc1ccc(/C=N/Nc2nc(Cl)nc3ccccc23)cc1	Pf growth 96h inconclusive, Pf growth 48h inconclusive
Nc1nc(N)nc(Cc2ccccc2O)n1	Pf growth 96h inconclusive (no result: Cycloheximide cs, Shiga toxin inh)
CN(C)S(=O)(=O)c1ccc(SCC(=O)Nc2ccc3c(c2)OCCO3)nc1	none (no result: Cycloheximide cs, Shiga toxin inh)
CCN(CC)c1ccc(/C=N/NC(=O)c2c(-c3ccccc3)noc2C)cc1	none
Cc1ccc(-n2ncc(C(=O)NC3CC3)c2C2CCN(C(=O)OC(C)(C)C)CC2)cc1	Pf growth 48h inconclusive
COc1ccc2[nH]c(-c3ccccc3)cc2c1	Cycloheximide cs 74.4, Shiga toxin inh 88.1
Cc1ccc(C(=O)NCC(=O)OCC(=O)N(CC(C)C)c2c(N)n(Cc3ccccc3)c(=O)[nH]c2=O)cc1	none (no result: Cycloheximide cs, Shiga toxin inh)
COc1ccccc1CNS(=O)(=O)c1cc(CN2C(=O)c3cccnc3C2=O)ccc1OC	none
COc1ccccc1C(=O)Oc1ccc(C(C)(C)C)cc1	Cycloheximide cs 29 (no result: Pf growth 48h)
COC(=O)[C@H]1[C@H]2C[C@H]3c4[nH]c5ccccc5c4CCN3C[C@H]2CC[C@@H]1O	Pf growth 96h 1.51µM!
COC(=O)NNC(=S)Nc1ccc(Br)cc1	Pf growth 96h inconclusive
Clc1ccc(Cc2nc(-c3ccncc3)no2)cc1	Cycloheximide cs 16.9, Pf growth 48h inconclusive
Cc1cc(Br)cc(/C=N/NC(=O)c2ccc3c(c2)OCO3)c1O	Cycloheximide cs 17, Pf growth 96h 13µM, Pf growth 48h 13µM, Shiga toxin inh 26
Cc1nnc(NC(=O)C2CC(=O)N(c3ccccc3)C2)s1 (stereo unspecified)	Pf growth 96h inconclusive
CCc1ccc(OC(=O)Nc2ccccc2)cc1	Cycloheximide cs 13
O=C(N/N=C/c1ccccc1O)c1ccc2c(c1)OCO2	Cycloheximide cs 50, Shiga toxin inh 96
COc1ccccc1N1C(=O)N(CC(=O)C(C)(C)C)c2ccccc2S1(=O)=O	none
COc1ccc(CCNC(=O)CCCn2c(=O)c3cccn3c3cccnc32)c(OC)c1OC	Pf growth 96h 13.1µM, Pf growth 48h inconclusive
Cn1c(/C=N/O)nc2ccccc21	none
CCN(CC)S(=O)(=O)c1cc(NC(=O)C(C)N2CCc3ccccc32)ccc1C (stereo unspecified)	Pf growth 96h 10.4µM, Pf growth 48h inconclusive
C[n+]1cccc(C(=O)N/N=C/c2ccc3c(c2)OCO3)c1	none
Cc1ccc(C(C(=O)NC2CCCC2)N2CCCCC2)cc1 (stereo unspecified)	Pf growth 96h 1.85µM, Pf growth 48h inconclusive
COCCC(=O)Nc1c(-c2ccccc2)c2cc(Br)ccc2[nH]c1=O	Pf growth 96h inconclusive (no result: Shiga toxin inh)
CC(C)c1ccc(C(CC(=O)O)N2Cc3ccccc3C2=O)cc1 (stereo unspecified)	none
O=C(N/N=C/c1ccc2c(c1)OCO2)c1ccc(NC(=O)c2ccc(F)cc2)cc1	Pf growth 48h 2.3µM
O=C(Nc1n[nH]c(=S)s1)c1ccc2ccccc2c1	Cycloheximide cs 33.9, Shiga toxin inh 69.4
CC(C)COP(=O)(c1ccc(N(C)C)cc1)C(O)c1ccccc1 (stereo unspecified)	none
Cc1ccc2nc(Cl)c(/C=N/NC(=O)[C@H]3C[C@@H]3c3ccccc3)cc2c1	Pf growth 96h 2.08µM, Pf growth 48h inconclusive
COc1ccccc1C1CC(=O)Nc2cc(C)c(C)cc21 (stereo unspecified)	Pf growth 96h 13.1µM (no result: Shiga toxin inh)
COc1ccc(-c2noc(CN(C)C(=O)c3ccco3)n2)cc1	none
COc1ccc(C(CNC(=O)c2cc3ccccc3o2)N2CCCC2)cc1 (stereo unspecified)	Pf growth 48h inconclusive (no result: Cycloheximide cs, Shiga toxin inh)
CN(CCOc1ccccc1)C(=O)c1cc(S(=O)(=O)N2CCCCC2)ccc1Cl	Pf growth 96h inconclusive (no result: Cycloheximide cs, Shiga toxin inh)

Screens deposited in PubChem BioAssay by National Center for Advancing Translational Sciences (NCATS).
